Experimental data from the supplement of paper PMC10849652.
Of roughly 7,900 targets only a part is listed; those with a hit were picked by preference. About 0.6% of all pairs of compound and target were hits.

Compound: C1COCCN1CCN2C3=CC=CC=C3N=C2NC(=O)C4=CC(=CC=C4)[N+](=O)[O-] [IRAK-1-4 Inhibitor I]
Experiment: log2 fold change, soluble protein after heating vs DMSO (PISA); higher = thermal stabilisation; K562 cells, 10 uM, 30 min; active = over 0.2 and 3.5 SD of the protein, either way, in both replicates (recomputed)
Procedure, shortened: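 Soluble protein was quantified by TMTpro 16plex LC-MS/MS after channel sums were equalised. It was obtained as the supernatant after 21,000xg for 90 min from pooled aliquots of K562 cells (2×10^6 cells/mL, 10 μM compound, 30 min) heated for 3 min across 48°C-58°C and extracted in PBS with 0.5% NP-40 at 4°C. Thermal stability values are relative to control samples and come from duplicates. They are given as log2 fold changes.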

UniProt Q9P2N5, sequence (Q9P2N5 whole entry, looked up): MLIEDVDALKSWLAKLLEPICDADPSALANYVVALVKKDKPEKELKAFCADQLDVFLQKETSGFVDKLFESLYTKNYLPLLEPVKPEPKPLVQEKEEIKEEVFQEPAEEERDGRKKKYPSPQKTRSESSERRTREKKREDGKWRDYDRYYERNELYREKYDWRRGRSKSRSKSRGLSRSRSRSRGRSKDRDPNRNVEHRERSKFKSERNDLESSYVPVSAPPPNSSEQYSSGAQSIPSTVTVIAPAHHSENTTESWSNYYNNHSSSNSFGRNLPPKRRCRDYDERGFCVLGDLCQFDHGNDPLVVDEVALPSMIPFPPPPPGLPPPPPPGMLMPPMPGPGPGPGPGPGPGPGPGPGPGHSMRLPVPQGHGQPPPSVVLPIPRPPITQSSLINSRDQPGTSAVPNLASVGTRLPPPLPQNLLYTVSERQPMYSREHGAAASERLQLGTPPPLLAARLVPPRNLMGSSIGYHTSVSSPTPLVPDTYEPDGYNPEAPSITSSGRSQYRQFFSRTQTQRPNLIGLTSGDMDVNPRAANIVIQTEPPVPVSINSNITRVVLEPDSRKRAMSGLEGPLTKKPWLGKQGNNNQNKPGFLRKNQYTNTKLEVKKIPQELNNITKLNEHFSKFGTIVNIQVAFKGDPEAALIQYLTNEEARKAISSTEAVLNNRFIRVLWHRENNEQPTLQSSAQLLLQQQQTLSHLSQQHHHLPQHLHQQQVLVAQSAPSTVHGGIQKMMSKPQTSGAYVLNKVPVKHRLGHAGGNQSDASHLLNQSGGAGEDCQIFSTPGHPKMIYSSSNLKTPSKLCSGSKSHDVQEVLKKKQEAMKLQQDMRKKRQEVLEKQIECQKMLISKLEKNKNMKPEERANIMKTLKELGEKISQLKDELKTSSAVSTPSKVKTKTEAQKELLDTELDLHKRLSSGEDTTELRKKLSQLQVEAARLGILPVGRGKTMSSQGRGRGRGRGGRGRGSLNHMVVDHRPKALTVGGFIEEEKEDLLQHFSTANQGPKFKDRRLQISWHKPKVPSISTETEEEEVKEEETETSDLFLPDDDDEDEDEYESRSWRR
UniProt Q99590, sequence (Q99590 whole entry, looked up): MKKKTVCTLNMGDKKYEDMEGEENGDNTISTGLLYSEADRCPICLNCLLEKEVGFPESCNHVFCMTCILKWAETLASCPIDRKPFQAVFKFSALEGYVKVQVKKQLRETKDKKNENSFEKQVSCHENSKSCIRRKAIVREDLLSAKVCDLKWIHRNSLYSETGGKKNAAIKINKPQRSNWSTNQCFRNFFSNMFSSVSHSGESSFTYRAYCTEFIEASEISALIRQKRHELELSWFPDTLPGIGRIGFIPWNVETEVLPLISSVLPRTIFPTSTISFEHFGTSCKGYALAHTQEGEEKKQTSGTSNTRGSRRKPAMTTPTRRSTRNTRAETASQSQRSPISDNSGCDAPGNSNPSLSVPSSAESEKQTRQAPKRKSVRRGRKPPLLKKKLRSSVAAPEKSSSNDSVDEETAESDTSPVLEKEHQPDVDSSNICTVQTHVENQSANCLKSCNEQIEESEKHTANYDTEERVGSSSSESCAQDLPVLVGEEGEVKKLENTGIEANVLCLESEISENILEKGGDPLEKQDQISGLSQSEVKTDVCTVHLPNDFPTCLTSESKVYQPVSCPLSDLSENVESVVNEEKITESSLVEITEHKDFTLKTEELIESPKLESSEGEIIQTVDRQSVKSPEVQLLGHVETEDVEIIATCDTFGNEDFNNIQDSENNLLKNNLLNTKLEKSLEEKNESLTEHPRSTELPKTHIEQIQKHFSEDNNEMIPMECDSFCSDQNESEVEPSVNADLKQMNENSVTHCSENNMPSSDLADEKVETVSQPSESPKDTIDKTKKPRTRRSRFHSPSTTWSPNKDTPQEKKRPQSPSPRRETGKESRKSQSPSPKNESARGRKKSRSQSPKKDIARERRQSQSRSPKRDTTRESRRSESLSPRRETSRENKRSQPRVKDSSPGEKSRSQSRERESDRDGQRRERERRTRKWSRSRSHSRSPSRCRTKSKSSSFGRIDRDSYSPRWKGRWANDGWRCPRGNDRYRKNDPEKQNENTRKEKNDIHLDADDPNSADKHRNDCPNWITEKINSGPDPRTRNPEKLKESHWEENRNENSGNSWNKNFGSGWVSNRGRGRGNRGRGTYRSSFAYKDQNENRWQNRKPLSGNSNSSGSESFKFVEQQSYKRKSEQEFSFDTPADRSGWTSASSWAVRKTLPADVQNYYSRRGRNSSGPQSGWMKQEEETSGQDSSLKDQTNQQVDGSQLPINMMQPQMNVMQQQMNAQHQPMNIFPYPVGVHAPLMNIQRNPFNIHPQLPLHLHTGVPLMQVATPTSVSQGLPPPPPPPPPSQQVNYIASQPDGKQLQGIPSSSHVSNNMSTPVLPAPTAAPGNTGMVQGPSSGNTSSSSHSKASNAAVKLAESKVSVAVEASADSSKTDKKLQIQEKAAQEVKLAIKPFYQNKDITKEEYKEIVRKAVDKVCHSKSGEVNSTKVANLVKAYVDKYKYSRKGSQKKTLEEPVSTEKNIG
UniProt Q92696, sequence (Q92696 whole entry, looked up): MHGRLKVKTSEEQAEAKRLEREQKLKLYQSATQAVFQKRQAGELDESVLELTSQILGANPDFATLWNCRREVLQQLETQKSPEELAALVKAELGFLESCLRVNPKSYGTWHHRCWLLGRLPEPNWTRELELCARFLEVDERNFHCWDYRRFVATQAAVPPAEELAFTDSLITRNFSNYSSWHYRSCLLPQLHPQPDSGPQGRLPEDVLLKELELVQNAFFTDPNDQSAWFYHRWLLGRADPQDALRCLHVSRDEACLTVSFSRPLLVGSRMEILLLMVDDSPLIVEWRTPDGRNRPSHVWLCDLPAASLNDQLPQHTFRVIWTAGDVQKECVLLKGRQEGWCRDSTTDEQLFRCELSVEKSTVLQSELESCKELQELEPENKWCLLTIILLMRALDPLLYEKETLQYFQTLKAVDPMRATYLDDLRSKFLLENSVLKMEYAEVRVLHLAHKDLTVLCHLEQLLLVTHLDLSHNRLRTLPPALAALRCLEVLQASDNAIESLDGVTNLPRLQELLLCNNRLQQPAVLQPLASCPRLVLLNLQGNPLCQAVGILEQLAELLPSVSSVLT
UniProt P58004, sequence (P58004 whole entry, looked up): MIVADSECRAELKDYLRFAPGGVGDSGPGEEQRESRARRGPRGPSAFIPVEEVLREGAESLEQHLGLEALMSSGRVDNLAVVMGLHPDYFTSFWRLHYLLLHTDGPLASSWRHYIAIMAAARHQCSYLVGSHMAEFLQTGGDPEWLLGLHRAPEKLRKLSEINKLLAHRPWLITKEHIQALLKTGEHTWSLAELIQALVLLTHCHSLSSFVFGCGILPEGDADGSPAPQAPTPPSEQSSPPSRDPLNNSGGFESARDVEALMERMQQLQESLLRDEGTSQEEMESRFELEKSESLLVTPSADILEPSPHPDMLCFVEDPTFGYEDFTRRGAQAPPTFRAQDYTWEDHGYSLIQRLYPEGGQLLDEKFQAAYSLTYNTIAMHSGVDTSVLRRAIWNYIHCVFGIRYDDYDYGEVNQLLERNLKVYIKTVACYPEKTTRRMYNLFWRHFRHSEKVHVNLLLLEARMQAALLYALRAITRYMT
UniProt Q04864, sequence (Q04864 whole entry, looked up): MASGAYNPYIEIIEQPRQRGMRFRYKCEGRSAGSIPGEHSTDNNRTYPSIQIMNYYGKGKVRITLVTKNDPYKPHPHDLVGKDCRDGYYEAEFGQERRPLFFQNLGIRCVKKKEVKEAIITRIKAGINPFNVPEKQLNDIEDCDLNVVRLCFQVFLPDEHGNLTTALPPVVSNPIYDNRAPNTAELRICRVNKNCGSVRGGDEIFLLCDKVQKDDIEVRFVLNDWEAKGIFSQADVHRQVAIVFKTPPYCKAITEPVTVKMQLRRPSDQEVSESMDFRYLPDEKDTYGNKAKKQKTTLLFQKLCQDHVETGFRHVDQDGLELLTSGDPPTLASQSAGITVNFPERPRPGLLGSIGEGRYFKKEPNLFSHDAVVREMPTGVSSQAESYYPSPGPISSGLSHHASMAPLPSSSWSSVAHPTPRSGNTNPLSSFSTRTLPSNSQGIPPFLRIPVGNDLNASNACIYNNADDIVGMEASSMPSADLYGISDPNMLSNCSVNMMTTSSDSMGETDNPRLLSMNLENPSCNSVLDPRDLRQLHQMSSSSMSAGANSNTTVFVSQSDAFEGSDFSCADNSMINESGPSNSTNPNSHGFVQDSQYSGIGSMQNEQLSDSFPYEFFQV
UniProt Q9H4A4, sequence (Q9H4A4 whole entry, looked up): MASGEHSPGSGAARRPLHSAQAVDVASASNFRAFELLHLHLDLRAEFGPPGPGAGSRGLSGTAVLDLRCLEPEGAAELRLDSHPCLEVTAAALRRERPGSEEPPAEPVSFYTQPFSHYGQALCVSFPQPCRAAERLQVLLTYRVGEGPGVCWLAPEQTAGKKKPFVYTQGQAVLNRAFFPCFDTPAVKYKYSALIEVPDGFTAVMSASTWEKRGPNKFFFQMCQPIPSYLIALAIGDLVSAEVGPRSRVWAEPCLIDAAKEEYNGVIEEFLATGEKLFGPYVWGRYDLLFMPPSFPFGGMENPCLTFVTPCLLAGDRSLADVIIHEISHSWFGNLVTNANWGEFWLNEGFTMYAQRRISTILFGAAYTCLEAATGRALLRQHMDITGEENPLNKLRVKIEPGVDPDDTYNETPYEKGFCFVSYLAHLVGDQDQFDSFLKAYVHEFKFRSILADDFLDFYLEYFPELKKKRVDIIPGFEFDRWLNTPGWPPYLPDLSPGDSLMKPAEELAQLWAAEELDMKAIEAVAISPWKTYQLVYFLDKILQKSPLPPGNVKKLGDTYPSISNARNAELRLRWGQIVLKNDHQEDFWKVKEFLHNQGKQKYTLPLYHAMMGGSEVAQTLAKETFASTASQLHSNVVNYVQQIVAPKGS
UniProt P51151, sequence (P51151 whole entry, looked up): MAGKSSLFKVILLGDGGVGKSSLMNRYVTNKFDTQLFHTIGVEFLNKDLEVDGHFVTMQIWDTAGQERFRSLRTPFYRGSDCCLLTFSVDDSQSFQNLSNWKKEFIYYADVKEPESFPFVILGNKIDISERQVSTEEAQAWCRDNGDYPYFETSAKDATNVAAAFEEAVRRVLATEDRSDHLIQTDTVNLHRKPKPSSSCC

log2 fold change, inactive:
RPS12 (UniProt P25398) -0.063, RUNX1 isoform 8 (UniProt Q01196) -0.102, RAB9A (UniProt P51151) 0.018, RPS9 (UniProt P46781) -0.1, SCG3 (UniProt Q8WXD2) -0.003, RNPEP (UniProt Q9H4A4) -0.004, SCCPDH (UniProt Q8NBX0) -0.005, RABGGTA (UniProt Q92696) 0.064, RRAGB (UniProt Q5VZM2) 0.034, RPS21 (UniProt P63220) -0.004, RPP25L (UniProt Q8N5L8) -0.102, SCAF11 (UniProt Q99590) 0.076, RGS10 (UniProt O43665) 0.046, RPL38 (UniProt P63173) 0.014, RNF167 (UniProt Q9H6Y7) -0.001, SESN2 (UniProt P58004) -0.143, SEC31A (UniProt O94979) -0.076, RBM27 (UniProt Q9P2N5) -0.123, RAVER1 (UniProt E9PAU2) -0.062, ROCK1 (UniProt Q13464) -0.019, SDCBP (UniProt O00560) 0.021, RMC1 (UniProt Q96DM3) 0.038, REL (UniProt Q04864) -0.046
